# Measurements published in PubChem BioAssay (EPA / NIEHS).
# Activity calls are given as the source filed them. The calls were made as follows: active = hit-call score of the fitted dose curve at least 0.9, where 1 is the maximum; inactive = score below 0.9.
# Experiments:
# [1] = ATG_M_19_CIS: Attagene CIS-FACTORIAL HepG2 Assay for M19 Transcription Factor (Internal Marker) (AID 2282939); settings: HepG2 Attagene CIS-FACTORIAL M19 internal marker reporter; actives raise or lower the signal
# Summary of the method: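 Following a 24 h exposure, RNA from transfected HepG2 cells was reverse-transcribed, PCR-amplified with reporter-specific primers, end-labelled with 6-FAM and HpaI-digested before capillary separation. Values represent gain or loss versus DMSO.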
# [2] = ATG_Ets_CIS: Attagene CIS-FACTORIAL HepG2 Assay for human Erythroblast Transformation Specific (ETS) (AID 2282941); settings: HepG2 ETS cis-reporter transcription, actives raise or lower the signal
# Summary of the method: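 Bidirectional fit versus DMSO of reporter mRNA signal, detected by RT-PCR and capillary electrophoresis in HepG2 cells transiently transfected with cis-element reporters and dosed 24 h.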
# [3] = biological target: Hepatocyte nuclear factor 3-beta (Homo sapiens) (UniProt Q9Y261); assay: ATG_FoxA2_CIS: Attagene CIS-FACTORIAL HepG2 Assay for human Forkhead box A2 (FOXA2) (AID 2282942); settings: HepG2 cis-reporter transcription factor activity, 24 h; actives raise or lower the signal
# Hepatocyte nuclear factor 3-beta (Homo sapiens), sequence (Q9Y261 whole entry, looked up): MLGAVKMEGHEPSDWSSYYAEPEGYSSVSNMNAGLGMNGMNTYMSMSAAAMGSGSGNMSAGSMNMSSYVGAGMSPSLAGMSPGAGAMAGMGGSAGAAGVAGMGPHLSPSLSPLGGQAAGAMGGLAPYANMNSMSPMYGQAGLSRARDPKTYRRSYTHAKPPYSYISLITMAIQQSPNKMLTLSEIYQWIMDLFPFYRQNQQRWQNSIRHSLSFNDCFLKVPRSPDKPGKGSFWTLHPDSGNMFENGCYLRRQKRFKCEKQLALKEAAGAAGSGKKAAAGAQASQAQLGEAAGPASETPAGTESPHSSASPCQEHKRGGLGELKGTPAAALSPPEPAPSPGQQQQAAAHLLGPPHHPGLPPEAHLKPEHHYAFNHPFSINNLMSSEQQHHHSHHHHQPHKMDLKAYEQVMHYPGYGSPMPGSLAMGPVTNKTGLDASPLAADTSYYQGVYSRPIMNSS
# Summary of the method: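 Cells: HepG2, transient multiplex reporter transfection. Exposure 24 h. Detection: reporter-specific RT-PCR, fluorescent labelling, restriction digest, capillary electrophoresis. Analysis: bidirectional curve fit, DMSO as negative control.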
# [4] = ATG_FoxO_CIS: Attagene CIS-FACTORIAL HepG2 Assay for human Forkhead box O (FoxO) (AID 2282943); settings: HepG2 Attagene cis-reporter, FoxO element, mRNA; actives raise or lower the signal
# Summary of the method: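 Transfected HepG2 reporter cells exposed to test chemical for 24 h; reporter RNA measured by reverse transcription, PCR and fluorescent capillary electrophoresis; curves fitted for increases and decreases against DMSO.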
# [5] = ATG_GATA_CIS: Attagene CIS-FACTORIAL HepG2 Assay for human GATA Binding Protein (AID 2282944); settings: HepG2 GATA cis-element reporter, Attagene multiplex mRNA; actives raise or lower the signal
# Summary of the method: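 DMSO serves as negative control and baseline for bidirectional fitting of reporter mRNA changes. HepG2 cells bearing transiently transfected cis-promoter reporters were exposed 24 h; transcripts detected via RT-PCR and capillary electrophoresis.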
# [6] = ATG_GLI_CIS: Attagene CIS-FACTORIAL HepG2 Assay for human Zinc Finger Protein GLI1 (AID 2282945); settings: HepG2, Attagene cis-factorial reporter mRNA, GLI element; actives raise or lower the signal
# Summary of the method: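 Transiently transfected HepG2 cells report endogenous transcription factor activity via cis-element-driven reporter units. After 24 h compound exposure, reporter mRNA was measured by RT-PCR with capillary electrophoresis; bidirectional fitting against DMSO baseline.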
# [7] = ATG_GRE_CIS: Attagene CIS-FACTORIAL HepG2 Assay for human Glucocorticoid Response Elements (GRE) (AID 2282947); settings: HepG2 GRE cis-reporter, Attagene multiplex mRNA; actives raise or lower the signal
# Summary of the method: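 Fluorescence intensity of reporter-specific cDNA fragments, separated by capillary electrophoresis, provides the signal. Constructs carry cis-regulating promoters in transiently transfected HepG2 liver cells; 24 h incubation; fitting is bidirectional against DMSO.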
# [8] = ATG_ISRE_CIS: Attagene CIS-FACTORIAL HepG2 Assay for human Interferon Regulatory Factor 1 (IRF1) binding to an Interferon-Stimulated Response Element (ISRE) (AID 2282948); settings: HepG2 ISRE cis-reporter (Attagene), mRNA transcription readout; actives raise or lower the signal
# Summary of the method: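 Uses HepG2 liver cells transfected with cis-regulated reporters and measures mRNA 24 h post-dosing through RT-PCR, primer-extension labelling and capillary electrophoresis, with DMSO as negative control.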
# [9] = biological target: Bile acid receptor (Homo sapiens) (UniProt Q96RI1); assay: ATG_IR1_CIS: Attagene CIS-FACTORIAL HepG2 Assay for human Nuclear Receptor Subfamily 1 Group H Member 4 (NR1H4), IR1 submotif (AID 2282946); settings: IR1 reporter transcription, actives raise or lower the signal
# Bile acid receptor (Homo sapiens), sequence (Q96RI1 whole entry, looked up): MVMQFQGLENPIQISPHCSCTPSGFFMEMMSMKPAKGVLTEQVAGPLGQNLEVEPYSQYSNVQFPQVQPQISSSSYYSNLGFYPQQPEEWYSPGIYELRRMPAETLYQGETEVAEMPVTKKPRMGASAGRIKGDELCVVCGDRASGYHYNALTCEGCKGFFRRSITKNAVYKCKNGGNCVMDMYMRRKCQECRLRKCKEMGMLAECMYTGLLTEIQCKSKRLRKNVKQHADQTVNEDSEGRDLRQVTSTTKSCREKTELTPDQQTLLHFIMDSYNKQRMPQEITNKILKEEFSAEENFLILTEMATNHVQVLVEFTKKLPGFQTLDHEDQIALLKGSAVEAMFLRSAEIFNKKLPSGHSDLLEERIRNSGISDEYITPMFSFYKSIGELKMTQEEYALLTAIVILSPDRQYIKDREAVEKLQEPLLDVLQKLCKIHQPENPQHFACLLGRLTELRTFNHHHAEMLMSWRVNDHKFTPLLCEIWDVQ
# Summary of the method: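 Fluorescence of capillary-separated, HpaI-digested RT-PCR reporter products gave IR1-element mRNA induction in HepG2 cells 24 h after dosing. Endogenous transcription factors drove the cis-regulated reporters; activity was fitted bidirectionally against DMSO.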
# [10] = ATG_ERE_CIS: Attagene CIS-FACTORIAL HepG2 Assay for Estrogen Response Element (ERE) (AID 2282940); settings: HepG2 ERE cis-reporter, Attagene RNA transcript; actives raise or lower the signal
# Summary of the method: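 HepG2, transient cis-reporter units, 24 h exposure. RNA isolated, oligo(dT) RT, reporter-specific PCR, FAM extension, HpaI cut, CE detection. Gain/loss-of-signal vs DMSO.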
SMILES,outcome [1],outcome [2],outcome [3],outcome [4],outcome [5],outcome [6],outcome [7],outcome [8],outcome [9],AC50 [8],AC50 [2],AC50 [4],AC50 [5],AC50 [9],outcome [10]
COc1ccc(N)cc1,inactive,inactive,inactive,inactive,inactive,inactive,inactive,inactive,–,–,–,–,–,–,–
COCCl,inactive,inactive,inactive,inactive,inactive,inactive,inactive,inactive,inactive,–,–,–,–,–,–
COc1nn(C(=O)NS(=O)(=O)c2ccccc2OC(F)(F)F)c(=O)n1C,inactive,–,inactive,inactive,inactive,inactive,inactive,inactive,inactive,–,–,–,–,–,–
Clc1cccc(Cl)c1Cl,inactive,inactive,inactive,inactive,inactive,inactive,inactive,inactive,–,–,–,–,–,–,–
CCCCCCCCCCCCOS(=O)(=O)O,inactive,inactive,inactive,inactive,inactive,inactive,inactive,inactive,–,–,–,–,–,–,–
O=C(O)COc1cc(Cl)c(Cl)cc1Cl,inactive,–,inactive,–,inactive,inactive,inactive,inactive,inactive,–,–,–,–,–,–
O=C(O)C1(c2ccc3c(c2)OC[C@H](Cc2ccc(-c4ccccc4)cc2)[C@H]3O)CCCC1,inactive,inactive,inactive,inactive,inactive,inactive,–,–,inactive,2830 nM (active),–,–,–,–,–
C[CH2][Hg][S]c1ccccc1C(=O)O,inactive,–,inactive,–,–,inactive,inactive,–,inactive,6490 nM (active),3710 nM (active),2290 nM (active),1990 nM (active),–,–
C[C@]12CC[C@@H](O)C[C@@H]1CC[C@@H]1[C@@H]2CC[C@]2(C)C(=O)CC[C@@H]12,inactive,inactive,inactive,–,inactive,inactive,inactive,inactive,–,–,–,–,–,–,–
Oc1c(Cl)cc(Cl)cc1Cl,inactive,inactive,inactive,inactive,inactive,inactive,inactive,inactive,–,–,–,–,–,–,–
Cl[C@H]1OCCO[C@@H]1Cl,inactive,inactive,inactive,–,inactive,inactive,inactive,inactive,inactive,–,–,–,–,–,–
O=[N+]([O-])c1ccccc1O,inactive,inactive,inactive,inactive,inactive,inactive,inactive,inactive,–,–,–,–,–,–,–
O=C1C[C@@H]2OCC=C3CN4CC[C@]56c7ccccc7N1[C@H]5[C@H]2[C@H]3C[C@H]46,inactive,inactive,inactive,–,inactive,inactive,–,inactive,–,–,–,–,–,–,–
Cc1cc(C)cc(C)c1,inactive,inactive,inactive,inactive,inactive,inactive,–,inactive,–,–,–,–,–,–,–
CCCCS(=O)(=O)Cl,inactive,–,inactive,inactive,inactive,inactive,inactive,inactive,inactive,–,–,–,–,–,–
CC(C=O)Cc1ccc2c(c1)OCO2 (configuration not stated),inactive,inactive,inactive,inactive,inactive,inactive,inactive,inactive,inactive,–,–,–,–,–,–
N#CS,inactive,inactive,inactive,inactive,inactive,inactive,inactive,inactive,–,–,–,–,–,–,–
CCOc1cc(C=O)ccc1O,inactive,inactive,inactive,inactive,inactive,inactive,inactive,inactive,–,–,–,–,–,–,–
CCC[CH2][Sn]([CH2]CCC)([CH2]CCC)[CH2]CCC,inactive,inactive,inactive,inactive,inactive,inactive,inactive,–,–,11100 nM (active),–,–,–,378 nM (active),–
C=CC(Cl)CCl (configuration not stated),inactive,inactive,inactive,inactive,inactive,inactive,inactive,inactive,inactive,–,–,–,–,–,–
O=c1nc(O)n(Cl)c(=O)n1Cl,inactive,inactive,inactive,inactive,inactive,inactive,inactive,inactive,–,–,–,–,–,–,–
CC(C)[N+](=O)[O-],inactive,inactive,inactive,inactive,inactive,inactive,inactive,inactive,inactive,–,–,–,–,–,–
CCCCCCCCCCCCc1cccc(S(=O)(=O)O)c1,–,inactive,inactive,inactive,inactive,inactive,inactive,inactive,–,–,–,–,–,–,–
O=C(CBr)c1ccc(O)cc1,–,inactive,inactive,inactive,inactive,inactive,inactive,inactive,inactive,–,–,–,–,–,–
CCOC(=O)OC1=C(c2cc(C)ccc2C)C(=O)NC12CCC(OC)CC2 (configuration not stated),–,inactive,inactive,inactive,inactive,inactive,inactive,inactive,inactive,–,–,–,–,–,inactive
OCCN(CCO)CCO,–,inactive,inactive,inactive,inactive,inactive,–,inactive,–,–,–,–,–,–,–
